# High-throughput results as filed in PubChem BioAssay.
# Arbovirus anti: antivirals against arbovirus infection; inhibition, % at 10 µM; AID 1251; arbovirus infection cell-based antiviral screen; 200,000 compounds, 0.37% hits; in the data active means inhibition above about 30%
# L major viab: Leishmania major promastigote growth inhibition | 200,000 compounds, 9% hits | inhibition, % at 10 µM | AID 1063 | Leishmania major promastigotes, resazurin fluorescence viability; in the data active means inhibition above about 50%;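 further: promastigotes grown with compound for 44 hours at 28 °C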
# CHOP inh: CHOP inhibition in unfolded protein response; CHO-K1 CHOP-promoter luciferase, tunicamycin-induced, 15-18 h; inhibition, % at 10 µM; 220,000 compounds, 3.8% hits; AID 2732;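 active means compounds that reduced the stress-induced luciferase reporter signal by more than about 70% of percent inhibition, limit read from the data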;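 further: 0% = tunicamycin plus vehicle and 100% = wells without tunicamycin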
# WT yeast gro inh: growth inhibition of WT yeast, mitochondrial fusion screen; inhibition, % at 10 µM; 190,000 compounds, 2.1% hits; mitochondrial fusion phenotypic screen, WT strain; in the data active means inhibition above about 58%; tested in S. cerevisiae
# An asterisk follows results filed as active; nt = not tested or not shown. Hits are enriched below; roughly 12% of the tested compounds scored in any of these assays.
SMILES,Arbovirus anti,L major viab,CHOP inh,WT yeast gro inh
COC(=O)/C(C#N)=C/c1c(Oc2cc(C)cc(C)c2)nc2c(C)cccn2c1=O,4,97*,46,3
COc1cc(-c2nnc(SCC(=O)c3ccccc3)o2)cc(OC)c1OC,8,10,-1,-4
N=C(N)n1c(N)nc2ccccc2c1=O,nt,nt,32,nt
COc1cccc(Nc2ccc(-n3ccnc3)nn2)c1,4,1,1,34
Cc1ccc(CNC(=O)Cn2cccc2C(=O)c2ccccc2C)cc1,-5,6,0,-1
Cc1cc(C)c(OCC(=O)Nc2nc(-c3ccccn3)cs2)c(C)c1,-24,87*,26,69
CC(C)n1c(Nn2cnnc2)nc2ccccc21,0,-1,18,4
COc1ccccc1C1CC(c2ccc(Br)cc2)=NN1C(=O)c1cccnc1 (configuration not stated),-15,51*,38,34
C/C(N)=C(/C#N)C(=O)CSc1cc(C)c2ccccc2n1,6,2,9,-6
CCOC(=O)c1cnc(-n2nc(C)cc2C)nc1N(CC)CC,-24,13,-66,70*
O=C1CCC(/C=C/c2ccccc2)=NN1Cc1ccccc1Cl,-18,-6,43,60*
CCOC(=O)c1sc(NC(=O)CCN2CCN(C)CC2)c(C(=O)OCC)c1C,-34,100*,-10,2
COCCn1c(Cc2ccccc2)nnc1SCc1ccc([N+](=O)[O-])cc1,20,51*,5,-2
Clc1ncccc1-c1nc2ccccc2n1Cc1ccccc1,2,94*,4,22
Cc1ccc(C(=O)N(Cc2ccc3c(c2)OCO3)Cc2nc3ccccc3c(=O)[nH]2)cc1,-11,96*,21,16
CS(=O)(=O)N1CCC(C(=O)NCc2ccc3c(c2)OCO3)CC1,4,-6,29,2
COc1ccc(-n2c3c(cc(C(=O)NNc4ccccc4)c2=O)C(=O)CC(C)(C)C3)cc1,-31,60*,8,30
CCNCc1cc(OCC)c(OCC(=O)NCCc2ccccc2)cc1Cl,1,99*,15,14
O=C(O)c1cc(-c2ccc(/C=C3\NC(=O)N(c4ccc(Cl)cc4)C3=O)o2)ccc1Cl,58*,-5,-4,3
CCC(=O)N1CCN(c2ccc(NC(=O)c3ccc4c(c3)OCO4)cc2)CC1,-40,-6,-13,9
CCn1c(SCC(=O)N/N=C/c2ccccc2OCC(=O)O)nnc1-c1ccc(C)cc1,nt,nt,4,nt
O=c1cc(O)sc2ccccc12,6,-3,1,13
O=C(NCc1ccco1)c1ccc(Cn2c(=O)c3ccccc3n(Cc3cccc(Cl)c3)c2=O)cc1,-9,5,18,5
CC/C(=C\C1CCCCC1)C(NP(=O)(c1ccccc1)c1ccccc1)c1ccccc1 (configuration not stated),-37,21,86*,79*
CC1CCCCN1S(=O)(=O)c1ccc(C(=O)Nc2nnc(-c3ccccc3Cl)o2)cc1 (configuration not stated),-9,99*,77*,22
SMILES,Arbovirus anti,L major viab,CHOP inh,WT yeast gro inh
C/C(N)=C(/C#N)C(=O)COC(=O)Cc1coc2ccc3ccccc3c12,12,8,12,5
Cn1c2ccccc2c2cnn(CC(=O)Nc3ccccc3Br)c(=O)c21,nt,nt,37,nt
O=C(c1ccccc1)c1coc2c1C(=O)c1ccccc1C2=O,9,-4,18,14
COc1cc(S(=O)(=O)N(Cc2ccco2)C2CCCC2)ccc1-n1cnnn1,6,71*,2,18
CCNC(=S)NNC(=O)c1ccccc1Cl,2,51*,-9,19
COc1ccc(S(=O)(=O)n2[nH]c(=O)c(CCO)c2C)c([N+](=O)[O-])c1,8,6,-12,5
CCN(C(C)=O)c1ccc(Oc2nc(OC)cc(OC)n2)cc1,3,-8,30,-19
O=C(Cn1c(=O)sc2ccccc21)Nc1ccc(S(=O)(=O)N2CCCC2)cc1,10,80*,7,-10
O=C(NCC(c1cccnc1)N1CCN(c2ccccc2)CC1)c1ccco1 (configuration not stated),nt,89*,nt,nt
COc1ccc(C2C3=C(Nc4ncnn42)c2ccccc2CC3)cc1OC (configuration not stated),-25,3,25,3
CC(C)C1Cc2c(sc(NC(=S)NC(=O)c3ccccc3)c2C#N)CO1 (configuration not stated),-7,-5,83*,10
O=C(CNC(=O)c1ccncc1)N/N=C/c1ccc(Br)cc1,nt,nt,3,nt
Cc1ccc(Cn2ncc3c(N4CCN(C5CCCC5)CC4)ncnc32)cc1,-12,55*,50,20
COc1ccc(C(NC(=O)C(C)C)c2c(O)ccc3ccccc23)cc1 (configuration not stated),-14,96*,-2,-22
